Screening results deposited in PubChem by National Center for Advancing Translational Sciences (NCATS).
The list is not random: actives were taken first. Their share in the collection is about 21%.
Shiga toxin inh: Shiga toxin inhibition; Vero cells, Shiga toxin protein synthesis inhibition reporter; inhibition, % at 38.7 µM; 290,000 compounds, 9.2% hits; AID 2315; in the data active = inhibition mostly above about 28%, no sharp cut-off; inactive = mostly below about 43%; also: 0% is about no effect
Pf growth 96h: inhibits malaria parasite growth, 96 h. P. falciparum luciferase reporter growth, 96 h. Potency, µM (titrated, usually from 28.7 µM), for inactives: top-dose activity change, negative = inhibition, actives largely listed as inhibitors. 320,000 compounds, 6.9% hits. AID 504834; also: potency is read from the fitted curve at half-maximal effect; % is scaled to controls: 0 for no effect and ±100 for the full control effect
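Infected RBCs, 2% Hct / 0.05% parasitemia final; luciferase-reporter P. falciparum; cpd 96 h, 37 C, 5% CO2; luciferase detection reagent; luminescence.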
NS1 inh: influenza NS1 inhibition | 270,000 compounds, 0.4% hits | AID 2326 | Potency, µM (doses to about 46.1 µM), inactives show at the highest dose activity, positive = more growth; calls by dose curve; also: potency is read from the fitted curve at half-maximal effect; actives are rising curves; nearly all actives have a fitted effect of over 50% in size
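Compounds were scored for reversing the slow growth caused by influenza A NS1 in S. cerevisiae, measured by optical density at 600 nm. Assay medium contained 2% galactose at pH 6.0; NS1-free yeast of the same strain were the positive control.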
SARS PLpro yeast: inhibitors of SARS-CoV papain-like protease in yeast; Potency, µM (titrated, usually from 32.9 µM), for the others: top-dose activity, positive = growth rescue, most hits filed as activators; 330,000 compounds, 0.19% hits; AID 485353; S. cerevisiae expressing SARS-CoV PLpro, growth rescue; calls by dose curve; also: potency is read from the fitted curve at half-maximal effect; 0% is about no effect; nearly all actives have a fitted effect of over 55% in size
Cycloheximide cs: counter-screen for Shiga toxin inhibitors: cycloheximide protein synthesis inhibition; cell reporter, cycloheximide protein synthesis inhibition counterscreen; 300,000 compounds, 12% hits; max response, %; in the data active = max response mostly above about 13%, no sharp cut-off; inactive = mostly below about 14%; also: read at 38.3 µM for the half of the compounds with a filed dose; 0% is about no effect
Pf growth 48h: inhibits P. falciparum growth in the first generation, 48 h | P. falciparum luciferase growth in erythrocytes, 48 h | Potency, µM (highest dose often 28.7 µM), for the others: at the top dose activity change, negative = inhibition, hits mostly inhibitors | 310,000 compounds, 5.9% hits | AID 504832; also: potency is read from the fitted curve at half-maximal effect; % is scaled to controls: 0 for no effect and ±100 for the full control effect
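Parasite viability was followed by luminescence of a genomically integrated firefly luciferase. Cultures held 0.1% parasitemia at 2% hematocrit (final), incubated under 5% CO2 at 37 C.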
Numbers without * were called inactive; i = inactive; ? = inconclusive; nt = no result given. Unless noted, calls follow the shape of the dose curve; as a rule, active = well fitted inhibition curve with a large enough effect; inconclusive = small, poorly fitted or top-dose-only effect, or another doubt; inactive = no such curve, though single readings can be large or run the other way.

SMILES | Shiga toxin inh | Pf growth 96h | NS1 inh | SARS PLpro yeast | Cycloheximide cs | Pf growth 48h
COc1ccc(-c2cc(C(=O)NCc3ccco3)c3ccccc3n2)c(OC)c1 | -4.3 | -27.3% | -9.2% | 2.1% | 10.4 | ?
c1cc(C(c2nnnn2C2CCCC2)N2CCOCC2)ccn1 (stereo unspecified) | -14.1 | 5.8% | -0.9% | 2.8% | -1.5 | 31.0%
Cn1c(C(=O)N2CCN(Cc3ccc4c(c3)OCO4)CC2)cc2c(=O)n(C)c3ccccc3c21 | -7.3 | 1.85µM* | -40.3% | 3.3% | -5.9 | nt
CCOc1cc(/C=N/NC(=O)CN2CCOCC2)ccc1OCc1ccc(Cl)cc1 | -5.3 | 13.1µM* | -4.2% | -3.1% | 1.4 | ?
O=C(Cn1cc(C(F)(F)F)ccc1=O)Nc1cccc(S(=O)(=O)N2CCOCC2)c1 | -7.9 | i | 5.5% | 3.1% | -2.8 | 5.3%
COc1ccc(-c2csc3ncnc(N4CCN(Cc5ccccc5)CC4)c23)cc1 | 16.2 | 6.57µM* | -9.3% | -0.5% | 0.6 | ?
CCOC(=O)CSc1nnc2c(n1)C1(C)CCC2C1(C)C (stereo unspecified) | 0.3 | 3.29µM* | -11.9% | 9.8% | -2.5 | -11.4%
O=C(NCc1ccccc1Cl)c1ccc(-c2ccccc2)cc1 | 46.9* | ? | -5.4% | -4.2% | 22.3* | 18.5%
O=C(Nc1nc2c(F)cccc2s1)c1ccco1 | 28.3* | 28.4% | -138.8% | -14.1% | 31.1* | 215.2%
CC(C)(C)OC(=O)N1CCC(C(=O)N2CCC[C@H]2C(=O)O)CC1 | 60.1* | 32.7% | 5.5% | -15.7% | 9.6* | 8.6%
O=C(c1ccc(NS(=O)(=O)c2cccs2)cc1)N1CCOCC1 | -6.4 | -0.4% | -4.0% | ? | -2.8 | 6.4%
CCc1ccccc1NCC(=O)Nc1ccc(Cl)c(C(F)(F)F)c1 | -12.6 | ? | -35.8% | -82.7% | -5.5 | -5.2%
CCN(CC)c1ccc(S(=O)(=O)N2CCCCC2)cc1NC(=O)C1CSC2(C)CCC(=O)N12 (stereo unspecified) | nt | ? | nt | 1.9% | nt | 11.7µM*
CC(C)CCNC(=O)NC(=O)COC(=O)C1CCN(S(=O)(=O)c2ccccc2F)CC1 | -9.5 | 157.1% | 4.4% | -10.2% | -0.9 | 6.8%
CN(Cc1cccc(F)c1)CC(O)COCc1ccccc1Cl (stereo unspecified) | -6.4 | ? | nt | -2.8% | 2.7 | -12.2%
CCOC(=O)c1ccc(NC(=O)c2nc[nH]c2C(=O)N[C@@H](C)C(=O)OC(C)(C)C)cc1 | 10.8 | ? | 10.2% | 0.8% | -5.4 | ?
O=C(CSc1nc2ccccc2n1Cc1ccccc1)N/N=C/c1ccccc1C(=O)O | 23.5 | -13.1% | 8.5% | 0.2% | -1.2 | ?
COc1ccc(Nc2ncnc3nc[nH]c23)cc1OC | 10.1 | -16.3% | 4.0% | -1.9% | 1.2 | 13.9%
CN(C)S(=O)(=O)N1CCc2ccc(NC(=O)C3CCCO3)cc2C1 (stereo unspecified) | -1.9 | ? | 7.8% | -11.0% | 14.5 | -7.9%
O=C1[C@H](CC[C@H](O)c2ccc(F)cc2)[C@@H](c2ccc(O)cc2)N1c1ccc(F)cc1 | -9.9 | nt | nt | -3.4% | -1.9 | nt
O=C(N1CCOCC1)N1CCN(Cc2ccccc2)CC1 | 12.7 | 1.65µM* | 2.1% | 1.0% | -4.0 | 15.6%
CCSc1ncnc2c1sc1nc3c(cc12)COC(C)(C)C3 | 29.0 | -0.3% | 9.0% | -27.5% | 19.2* | 111.6%
O=C(COc1ccc(F)cc1)NN1C(=O)CSC1=S | 26.3 | 65.5% | nt | 0.6% | -5.6 | 39.7%
O=C(COc1ccc(S(=O)(=O)NC2CCCCC2)cc1Cl)NCc1ccc2c(c1)OCO2 | 1.8 | nt | 10.4% | ? | -4.5 | -8.2%
Cc1ccc(/C=c2\sc3nc(-c4ccccc4Br)nn3c2=O)o1 | -3.9 | 11.7µM* | -34.3% | -1.9% | -1.0 | 4.3%
SMILES | Shiga toxin inh | Pf growth 96h | NS1 inh | SARS PLpro yeast | Cycloheximide cs | Pf growth 48h
CSc1ccccc1N=CC1=C(O)CC(C)(C)CC1=O | 22.0 | nt | 1.8% | ? | 11.3 | 3.1%
O=C(OCc1ccccc1)/C(=C/c1cccc([N+](=O)[O-])c1)NC(=O)c1ccco1 | -3.8 | ? | -17.2% | 3.5% | -2.3 | -25.9%
Fc1cccc(/C=C2\CCCC3=C2NC(=S)NC3c2cccc(F)c2)c1 (stereo unspecified) | 1.3 | 4.15µM* | 7.0% | 0.4% | 10.9 | 2.62µM*
COc1cc(O)cc(O)c1C(=O)/C=C/c1ccccc1 | 8.3 | 45.3% | -4.3% | -0.9% | 8.9* | ?
CCOC(=O)N1CCC(N(CCN(C)C)C(=S)Nc2cccc(Cl)c2)CC1 | -15.3 | -17.8% | nt | 1.4% | -2.3 | -11.9%
CCCc1cc(=O)oc2cc(C)cc(OCC(=O)NCc3ccncc3)c12 | -12.4 | 8.28µM* | -0.6% | -4.5% | -2.5 | 9.28µM*
COc1nc(Cl)nc(Cl)c1Cl (tested in a mixture with another compound) | nt | nt | 5.1% | nt | nt | nt
C=C[C@@H]1c2ccccc2N(S(=O)(=O)c2ccc(C)cc2)[C@H](c2ccc(C(F)(F)F)cc2)C1(C#N)C#N | nt | ? | nt | -0.2% | nt | ?
CC(=O)n1c2ccccc2c2c1c1ccccc1n2C | 17.2 | -5.2% | -54.0% | 2.3% | 5.2 | 55.3%
CCc1cc(=O)oc2cc(C)cc(OCC(=O)NCc3cccnc3)c12 | -7.6 | ? | -7.5% | 1.4% | -4.9 | -1.3%
CCCCSCCCNC(=O)c1ccc2c(c1)N(CC)C(=O)c1ccccc1S2=O (stereo unspecified) | 3.4 | 4.6% | -0.9% | 1.3% | -0.7 | 13.1µM*
CCc1cc(/C(Cc2ccc3ccccc3n2)=N\O)c(O)cc1O | 37.3 | 1.65µM* | -131.8% | -12.1% | -1.9 | 36.0%
COc1ccc2[nH]c(C(=O)Nc3cccc(C)n3)cc2c1 | 46.8* | 473.2% | 7.4% | 0.1% | 28.6* | -11.4%
CC(C)N(C(=O)C[n+]1ccsc1N)c1ccccc1 | 20.4 | 0.0% | nt | 1.5% | 1.0 | 8.9%
CC(=O)NCCC(=O)Nc1nc(-c2c[nH]c3ccccc23)cs1 | 24.2 | 21.1% | 17.6% | -1.5% | -3.2 | 19.3%
COc1ccc(/C=N/NC(=O)CNC(=O)c2ccc3c(c2)OCCO3)c(C(=O)O)c1OC | -2.1 | 69.5% | -0.1% | 1.0% | 10.1 | 35.6%
O=C(NNC(=S)Nc1ccccc1Cl)c1ccccc1Cl | -7.6 | ? | 25.4% | 0.2% | -2.3 | -2.5%
CC(C)NC(=S)N/N=C/c1ccc(C(C)(C)C)cc1 | 28.3 | ? | -4.1% | 14.6% | 21.4* | ?
O=C(CN1C2=NCCN2c2ccccc21)c1ccc(Br)s1 | -6.4 | ? | -0.4% | 19.4% | -5.1 | -23.5%
CC(=O)N1CCN(c2ccc(NC(=O)c3ccco3)cc2)CC1 | 71.7* | 20.7% | 6.2% | -2.7% | 17.9 | 143.6%
O=C(Cn1ncc2c(=O)oc3ccccc3c21)NCC1COc2ccccc2O1 (stereo unspecified) | 2.9 | 1.85µM* | -9.1% | 1.9% | -2.8 | nt
Cn1cc(CNC(=O)c2cc(-c3ccccc3)nc3ccc(Br)cc23)cn1 | 21.3 | ? | 11.5% | 9.8% | -1.7 | 13.1µM*
COc1ccc(-c2nc(-c3ccccn3)ncc2S(C)(=O)=O)cc1 | -14.2 | 13.9% | nt | -1.7% | 6.7 | 366.3%
COc1ccc2cc(-c3[nH]ncc3CN3CCCN(c4ccccc4)CC3)ccc2c1 | 17.5 | ? | 7.0% | -0.9% | 16.4* | -5.8%
S=C(Nc1ccccc1)Nc1cccc(Br)c1 | 2.3 | -19.1% | -3.3% | -0.9% | 6.8 | 9.2%
Fc1cc(NCc2ccccc2)nc(NCc2ccccc2)n1 | 59.6* | ? | -2.5% | -4.0% | 53.4* | 28.5%
CC(C)Cc1nc(N2CCC(C(N)=O)CC2)c2nnn(Cc3ccccc3)c2n1 | 13.8 | 10.4µM* | 0.9% | 6.1% | 0.3 | 14.7µM*
C=C[C@@H](C)N(Cc1ccc(OC)cc1)S(=O)(=O)N(Cc1ccccc1)[C@H](C=C)C(C)C | nt | ? | nt | 3.3% | nt | 3.29µM*
